Test results reported in PubChem BioAssay AID588590 (National Center for Advancing Translational Sciences (NCATS), 2011).
About 4,000 (1%) of roughly 390,000 compounds were called active. Where a call stands in place of a potency, no number is given. Roughly 7% stayed inconclusive and do not appear here. This is one part of a sample in which actives are shown more often than they occur. The call rests on the fitted dose curve; in most records, active means well fitted inhibition curve with a large enough effect; inconclusive means small, poorly fitted or top-dose-only effect, or another doubt; inactive means no such curve, though single readings can be large or run the other way.

biological target: DNA polymerase iota (Homo sapiens) (UniProt Q9UNA4); experiment: qHTS for Inhibitors of Polymerase Iota; conditions: Pol iota fluorescent replication assay, 10 min; series mostly up to 115 µM
Text: DNA polymerases, such as Pol iota, are specifically involved in DNA repair. Pol iota specifically plays an important role in translesion synthesis, where the normal high-fidelity DNA polymerases cannot proceed and DNA synthesis stalls. […] Thus, while pol eta's (and most likely iota's) normal function is to protect humans against the deleterious consequences of DNA damage, under certain conditions they can have deleterious effects on human health. As a consequence, we propose to utilize a high throughput replication assay to identify small molecule inhibitors of pol iota.
In a collaboration between the National Institute of Child Health & Human Development (NICHD) and NIH Chemical Genomics Center, a high-throughput, fluorescent screen was developed to screen the NIH Molecular Libraries Small Molecule Repository (MLSMR). This screen is used to identify inhibitors of pol iota.
NIH Chemical Genomics Center [NCGC]
NIH Molecular Libraries Probe Centers Network [MLPCN]
Assay Submitter (PI): Roger Woodgate, NICHD)
Three microliters of reagents (buffer in column 3 and 4 as negative control and 10 nM Pol iota in columns 1, 2, and 5-48) will be dispensed into 1,536-well black solid-bottomed plate. Compounds (23 nL) will be transferred via Kalypsys pin tool equipped with 1536-pin array. The plates will then be incubated for 15 min at room temperature, and 1 µL substrate (50 nM final concentration) will be added to start the reaction and kinetically read twice at 0 min and 10 min on the Viewlux reader.
Potency means the concentration at half of the fitted maximal effect.

Chain of DNA polymerase iota (Homo sapiens) (Q9UNA4 whole entry, looked up): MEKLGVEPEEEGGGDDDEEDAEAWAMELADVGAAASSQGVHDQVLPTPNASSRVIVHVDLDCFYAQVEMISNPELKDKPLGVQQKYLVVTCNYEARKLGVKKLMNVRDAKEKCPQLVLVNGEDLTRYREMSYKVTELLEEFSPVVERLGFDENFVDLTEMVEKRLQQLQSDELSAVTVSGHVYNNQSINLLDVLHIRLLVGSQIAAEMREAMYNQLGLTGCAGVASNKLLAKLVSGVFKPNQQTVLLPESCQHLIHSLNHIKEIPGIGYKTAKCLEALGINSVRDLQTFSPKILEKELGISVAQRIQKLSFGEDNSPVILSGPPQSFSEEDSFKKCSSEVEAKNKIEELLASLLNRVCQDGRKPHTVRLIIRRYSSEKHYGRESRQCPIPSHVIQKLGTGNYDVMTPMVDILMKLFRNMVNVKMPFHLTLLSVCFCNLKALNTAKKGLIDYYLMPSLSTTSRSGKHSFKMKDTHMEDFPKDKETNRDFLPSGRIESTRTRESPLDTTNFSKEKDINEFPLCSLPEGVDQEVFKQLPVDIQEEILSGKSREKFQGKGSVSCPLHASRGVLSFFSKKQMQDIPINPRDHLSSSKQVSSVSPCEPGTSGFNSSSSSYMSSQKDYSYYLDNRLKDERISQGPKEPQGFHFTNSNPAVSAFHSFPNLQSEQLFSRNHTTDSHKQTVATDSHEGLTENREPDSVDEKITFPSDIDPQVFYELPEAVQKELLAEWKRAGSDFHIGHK

| Compound | Potency |
| --- | --- |
| O=c1[nH]c(=S)[nH]c(O)c1/C=C1\C=Nc2ccccc21 | inactive |
| O=c1c2ccccc2nc(/C=C/c2ccc(F)cc2)n1-c1ccccc1O | inactive |
| O=C(C1CCN(S(=O)(=O)c2ccc(Br)s2)CC1)N1CCN(c2ccccc2)CC1 | inactive |
| CCc1ccccc1NC(=O)c1sc2nc3c(cc2c1N)CN(Cc1ccccc1)CC3 | inactive |
| CCN(CC)C(=O)Oc1ccc(Br)cc1C(=O)Nc1ccc(F)c(Cl)c1 | inactive |
| CCOC(=O)c1ncn2c1[C@@H]1CCCN1C(=O)c1cc(OC)ccc1-2 | inactive |
| S=C(Nc1ccc(Br)cc1Cl)N1CCC2(CC1)OCCO2 | inactive |
| CC(C)(C)c1ccc(C(=O)NCc2ccco2)cc1 | inactive |
| O=C1NC(=O)N(Cc2ccco2)C(=O)/C1=C\c1cccn1CCOc1ccccc1 | 22.4 µM (active) |
| Cc1ccc(NC(=O)CN(C)CC(=O)Nc2cccc(F)c2)cc1[N+](=O)[O-] | inactive |
| Cc1ccccc1NC(=O)c1c(NC(=O)c2ccccc2F)sc2c1CCC(C)C2 (stereo not given) | inactive |
| CCOC(=O)C(NS(=O)(=O)c1ccc(C)cc1)(C(F)(F)F)P(=O)(OCC(C)C)OCC(C)C (stereo not given) | inactive |
| CCOc1ccc(C(NC(=O)c2cc(OC)c(OC)c(OC)c2)c2cc(Cl)c3cccnc3c2O)cc1 (stereo not given) | inactive |
| c1csc(-c2nnc(COc3ccc4c(c3)OCO4)o2)c1 | inactive |
| CC(=O)NBr | inactive |
| O=C(O)/C=C/c1ccc2c(c1)OCO2 | inactive |
| CCOP(=O)(OCC)C(Nc1cccc(C)c1)c1ccc(F)cc1 (stereo not given) | inactive |
| O=C(Oc1ccc2c(c1)CCC2)N1CCOCC1 | inactive |
| COc1cc(C2c3cc4c(cc3C(O)C3COC(=O)C23)OCO4)cc(OC)c1OC (stereo not given) | inactive |
| Cc1cc(/C=C2/C(=O)NC(=O)N(Cc3ccco3)C2=O)c(C)n1-c1ccc(C(=O)O)cc1 | 14.1 µM (active) |
| CO[C@H]1[C@@H](O)[C@@H](C)O[C@H](O[C@H]2[C@H](Oc3cccc4c(O)c5c(=O)oc6ccc(C)c7c(=O)oc(c34)c5c67)O[C@H](C)[C@H](O)[C@@H]2O)[C@@H]1O | 20 µM (active) |
| CC(=O)c1ccc(OC(=O)N2CCOCC2)cc1 | inactive |
| CC(C)N1C(=S)SC(C)(C)C1n1oc(=O)n(-c2ccc(Cl)c(Cl)c2)c1=O (stereo not given) | inactive |
| O=P1(Oc2ccccc2)CC(O)C(O)C(COCc2ccccc2)O1 (stereo not given) | inactive |
| COc1cc([C@@H]2c3cc4c(cc3[C@H](OC(C)=O)[C@H]3COC(=O)[C@H]23)OCO4)cc(OC)c1OC | inactive |
| CC1=NNC(=O)C1Cc1c(Cl)cccc1Cl (stereo not given) | inactive |
| O=[N+]([O-])c1ccc(Cl)c(Cl)c1 | inactive |
| N#Cc1c(Cl)c(Cl)c(Cl)c(C#N)c1Cl | 1.58 µM (active) |

| Compound | Potency |
| --- | --- |
| O=C1c2ccccc2NC(c2ccccc2O)N1NS(=O)(=O)c1ccccc1 (stereo not given) | inactive |
| CCCCOP(=O)(c1ccc(N(C)C)cc1)C(O)c1cc(OC)ccc1OC (stereo not given) | inactive |
| Cc1nnc(NCc2ccccc2)c2c1nnn2Cc1ccc(F)cc1 | inactive |
| CCOCCCNC(=O)c1c(NC(=O)c2nc(SC)ncc2Cl)sc2c1CCCC2 | inactive |
| CC(CCn1cccn1)NC(=O)CCc1nnc(CCc2ccccc2)o1 (stereo not given) | inactive |
| CC(=O)c1c(O)c(C)c(O)c(Cc2c(O)c3c(c(C(=O)/C=C/c4ccccc4)c2O)OC(C)(C)C=C3)c1O | 50.1 µM (active) |
| O=C1C=C(NS(=O)(=O)c2ccccc2)C(=O)c2ccccc21 | inactive |
| Cn1c(=O)oc2cc(S(=O)(=O)N3CCC(C(=O)Nc4ccc(OC(F)(F)F)cc4)CC3)ccc21 | inactive |
| CC[C@H]1CN2CCc3cc(OC)c(OC)cc3[C@@H]2C[C@@H]1C[C@H]1NCCc2cc(OC)c(OC)cc21 | inactive |
| O=c1c2ccccc2nc(/C=C/c2ccco2)n1-c1ccccc1O | 44.7 µM (active) |
| CNCC[C@H](Oc1ccc(C(F)(F)F)cc1)c1ccccc1 | inactive |
| O=C(c1ccccc1[N+](=O)[O-])N1CCC2(CC1)OCCO2 | inactive |
| O=C(CN1CCCC1=O)NCCc1ccccc1 | inactive |
| O=C1CC(=O)N(Cc2ccccc2)C(=O)N1CCCCCCN1C(=O)CC(=O)N(Cc2ccccc2)C1=O | 17.8 µM (active) |
| CC(C)(C)c1ccc(CN2C(=O)CN=C(c3ccccc3)c3ccccc32)cc1 | inactive |
| Cc1ncoc1C(=O)NCCC(c1ccccc1)c1ccccc1 | inactive |
| CCOC(=O)c1ccc(N2C(=O)c3[nH]nc(-c4ccccc4)c3C2c2ccc(C(C)C)cc2)cc1 (stereo not given) | inactive |
| Cn1cc(/C=C/c2nc3ccccc3c(=O)n2-c2ccccc2)c2ccccc21 | inactive |
| O=S(=O)(Nc1ccc2[nH]ncc2c1)c1ccccc1Cl | inactive |
| O=C(O)c1cc[c]([Sb](=[O])([OH])[OH])cc1[N+](=O)[O-] | 1 µM (active) |
| COc1ccc(N2C(=O)/C(=C/c3ccco3)C(=O)NC2=S)cc1 | 4.47 µM (active) |
| O=C1NC(=O)N(Cc2ccco2)C(=O)/C1=C\c1ccc(-c2ccc(F)cc2)o1 | 11.2 µM (active) |
| CCCCN1C2CCC1CC(OC(c1ccc(F)cc1)c1ccc(F)cc1)C2 (stereo not given) | inactive |
| Cc1ccc(C)c(NS(=O)(=O)c2ccc(OCC(=O)NCc3cccnc3)cc2)c1 | inactive |
| O=C(NCc1cccs1)c1ccc(Br)o1 | inactive |
| Cc1ccc(NC(=O)O/N=C/c2cccc([N+](=O)[O-])c2)cc1 | inactive |
| O=C1NC(=O)N(c2ccccc2)C(=O)/C1=C/c1ccc([N+](=O)[O-])s1 | 11.2 µM (active) |
